Records with an inconclusive call do not appear. Active and inactive are the calls of the source. The call rests on the fitted dose curve; in most records, active means well fitted cell-killing curve with a large enough effect; inconclusive means small, poorly fitted or top-dose-only effect, or effect the other way; inactive means no such curve, though single readings can be large or run the other way.
System: CAOV3
Experiment: Confirmatory qHTS for gynecologic anti-cancer compounds from libraries of approved drugs and bioactive compounds; further: nearly all actives have a fitted effect of over 55% in size
Conditions: gynecologic cancer cell panel viability, ATPlite luminescence, 48 h; series mostly up to 57.6 µM
Outline: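 Viability is measured as ATP-dependent luciferase light using ATPlite, read 15 min after reagent addition at room temperature. Compounds, in DMSO, span 57.5 uM down to 0.977 nM over 11 threefold steps for 48 h.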
Potency means the concentration at half of the fitted maximal effect.

| SMILES | Potency |
| --- | --- |
| CCN(CC)CCNC(=O)c1c(C)[nH]c(/C=C2\C(=O)Nc3ccc(F)cc32)c1C | 15.8 µM (active) |
| C#C[C@]1(O)CC[C@H]2[C@@H]3CCC4=CC(=O)CC[C@@H]4[C@H]3CC[C@@]21CC | inactive |
| O=C(/C=C/c1cccc(S(=O)(=O)Nc2ccccc2)c1)NO | 10.6 µM (active) |
| Cc1cc(Nc2nc(N[C@@H](C)c3ccc(F)cc3)c(C#N)cc2F)n[nH]1 | 17.2 µM (active) |
| COC(C)(C)CCn1nc(Nc2c(C)cccc2C)c2cnc(Nc3ccc(OCCN4CCCC4)c(F)c3)nc21 | 21.7 µM (active) |
| CCC1C(=O)N(C)c2cnc(Nc3ccc(C(=O)NC4CCC(N5CCN(CC6CC6)CC5)CC4)cc3OC)nc2N1C(C)C (centres undefined) | 2.17 µM (active) |
| C1CCC(C(CC2CCCCN2)C2CCCCC2)CC1 (centres undefined) | 24.3 µM (active) |
| Fc1cc(-c2cccc3ncc(-c4cnn(C5CCNCC5)c4)nc23)cc(F)c1CN1CCOCC1 | 27.3 µM (active) |
| CC(C)[C@@H](CS(=O)(=O)C(C)C)N1C(=O)[C@@](C)(CC(=O)O)C[C@H](c2cccc(Cl)c2)[C@H]1c1ccc(Cl)cc1 | inactive |
| CCS(=O)(=O)N1CCN(c2ccc(Nc3ncc(C(N)=O)c(NC4CC4)n3)cc2)CC1 | 6.85 µM (active) |
| CN[C@@H](C)C(=O)N[C@H]1CN(C(=O)CC(C)C)CC[C@H]2CC[C@@H](C(=O)NC(c3ccccc3)c3ccccc3)N2C1=O | inactive |
| CC(C)Nc1cc(-c2c[nH]c(C(=O)N[C@H](CO)c3cccc(Cl)c3)c2)c(Cl)cn1 | inactive |
| C[C@]12CCC(=O)C=C1CC[C@@H]1[C@@H]2[C@@H](O)C[C@@]2(C)[C@H]1CC[C@]2(O)C(=O)CO | inactive |
| Cc1c(C)n(Cc2ccc(-c3ccccc3C(=O)O)cc2)c2ccc(C(=O)N[C@@H](C)c3ccc([N+](=O)[O-])cc3)cc12 | inactive |
| COc1cc(Nc2c(C#N)cnc3cc(OCCCN4CCN(C)CC4)c(OC)cc23)c(Cl)cc1Cl | 27.3 µM (active) |
| Oc1cn2c(n1)Nc1ccc(Cl)c(Cl)c1C2 | inactive |
| CN(C)CCC(CSc1ccccc1)Nc1ccc(S(=O)(=O)NC(=O)c2ccc(N3CCN(Cc4ccccc4-c4ccc(Cl)cc4)CC3)cc2)cc1[N+](=O)[O-] (centres undefined) | 9.68 µM (active) |

| SMILES | Potency |
| --- | --- |
| COc1cc(-c2nn(C3CCC(N4CCN(C(C)=O)CC4)CC3)c3ncnc(N)c23)ccc1NC(=O)c1cc2ccccc2n1C (centres undefined) | 30.6 µM (active) |
| CC(=O)c1cnc2ccc(-c3cc(Cl)c(O)c(Cl)c3)nc2c1NC1CCC(CN(C)C)CC1 (centres undefined) | 0.157 µM (active) |
| CNC(=O)c1ccccc1Sc1ccc2c(/C=C/c3ccccn3)n[nH]c2c1 | 6.85 µM (active) |
| CC(C)Oc1ccc(C(=O)NC(CNC(=O)CN(C)C)Cc2ccc(-c3cn4cccc(C(C)O)c4n3)cc2)cc1Cl (centres undefined) | inactive |
| Cc1ccc(C(=O)Nc2ccc(CN3CCN(C)CC3)c(C(F)(F)F)c2)cc1C#Cc1cnc2cccnn12 | 19.3 µM (active) |
| CN(C)/N=N/c1nc[nH]c1C(N)=O | inactive |
| CNc1nc(Nc2ccc(C(=O)N3CCOCC3)cc2OC)ncc1Cl | inactive |
| CCCCN(CCCC)CC(O)c1cc(Cl)cc2c1-c1ccc(Cl)cc1/C2=C/c1ccc(Cl)cc1 (centres undefined) | inactive |
| CS(=O)(=O)c1ccc(-c2cnc(N)c(C(=O)Nc3ccccc3)n2)cc1 | inactive |
| O=C(Nc1cccnc1)N1CCC(Cc2cccc(Oc3ccc(C(F)(F)F)cn3)c2)CC1 | inactive |
| O=C1c2c(O)ccc(O)c2C(=O)c2c(NCCNCCO)ccc(NCCNCCO)c21 | 3.85 µM (active) |
| C[C@@H](Oc1cc(-c2cnn(C3CCNCC3)c2)cnc1N)c1c(Cl)ccc(F)c1Cl | 17.2 µM (active) |
| S=c1nc[nH]c2nc[nH]c12 | 0.769 µM (active) |
| Nc1ccccc1NC(=O)c1ccc(CNc2nccc(-c3cccnc3)n2)cc1 | 2.73 µM (active) |
| O=C(CCCCCCC(=O)Nc1ccccc1)NO | 12.2 µM (active) |
| CCN1C[C@H](C)n2c(c(O)c3c(=O)n(Cc4ccc(F)c(Cl)c4)nc(C(=O)NC)c32)C1=O | inactive |
| CC[C@@]1(O)C(=O)OCc2c1cc1n(c2=O)Cc2cc3cc(O)ccc3nc2-1 | 0.109 µM (active) |
